In PubChem BioAssay AID651791 (National Center for Advancing Translational Sciences (NCATS), 2012):
Results filed as inconclusive are left out. Active and inactive are the calls of the source. Calls come from the whole dose curve; as a rule, active = well fitted inhibition curve with a large enough effect; inconclusive = small, poorly fitted or top-dose-only effect; inactive = no such curve, though single readings can be large or run the other way.

Assay: InCell qHTS Assay for Inhibitors of the mTORC1 Signaling Pathway in MEF (Tsc2-/-, p53-/-) Cells: Hit Validation;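 note: phospho-S6 Ser235/236 signal normalized to propidium iodide cell count per well; nearly all actives have a fitted effect of over 75% in size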
Settings: phospho-rpS6 immunofluorescence, 24 h; activity change, negative = inhibition: at 38.3 µM (top of the series)
Potency is the fitted concentration of half-maximal effect.

| Compound | Potency | activity change, negative = inhibition [%] |
| --- | --- | --- |
| CCc1ccc(-n2c(=O)c3c4c(sc3n(CC(=O)c3ccc(F)cc3)c2=O)CCC4)cc1 | 9.27 µM (active) |  |
| CCOC(=O)Cn1c(=O)c2c(nc(N3CCOCC3)n2Cc2ccccc2)n(C)c1=O | 11.7 µM (active) |  |
| CC(=O)Nc1ccc(NC(=O)c2nc(S(=O)(=O)Cc3ccc(F)cc3)ncc2Cl)cc1 | 3.29 µM (active) |  |
| Cc1ccc(CN2C(=O)C(=O)c3cc(Br)cc(C)c32)cc1 | 18.5 µM (active) |  |
| Cc1cccc(Nc2ncc(NC(=O)c3cccc(F)c3)c(Nc3cccc(C)c3)n2)c1 |  | -100 |
| O=C(NC1CCN(Cc2ccccc2)CC1)c1ccc(Cn2c(=O)c3ccccc3n(Cc3ccc(F)cc3)c2=O)cc1 |  | -100 |
| CCC(C)S(=O)(=O)c1oc(-c2cccs2)nc1S(=O)(=O)c1ccccc1 (configuration not stated) | 1.17 µM (active) |  |
| Cc1nc2ccc(S(=O)(=O)CCC(=O)Nc3ccc(Cl)cc3)cc2s1 |  | -100 |
| COc1cc(OC)cc(C(=O)NCCc2csc(-c3cccc(C)c3)n2)c1 |  | 1.72 |
| CCN1C(=O)c2ccccc2Sc2ccc(NC(=O)Cc3ccc(OC)cc3)cc21 |  | -100 |
| Cn1nc(-c2ccc(OCC(=O)Nc3ccc(Cl)cc3)cc2)c2ccccc2c1=O |  | -100 |
| COc1cccc(C2CC(=O)Nc3cc4c(cc32)OCCO4)c1OC (configuration not stated) |  | -100 |
| CCc1ccc(OCC(=O)Nc2ccc3oc(-c4ccc(OC)cc4)nc3c2)cc1 |  | -100 |
| COc1cc(O)ccc1-c1nc2ccc(Br)cn2c1Nc1ccccc1C |  | -100 |
| Cc1cccc(CS(=O)(=O)c2ncc(Cl)c(C(=O)Nc3nnc(C(C)C)s3)n2)c1 | 13.1 µM (active) |  |
| CCCS(=O)(=O)c1ncc(Cl)c(C(=O)Nc2c(C(=O)Nc3ccccc3)oc3ccccc23)n1 | 2.33 µM (active) |  |
| CCCCOc1ccc(Cn2c(=O)sc3ccccc32)cc1 |  | -100 |
| Cc1c(C(=O)OC2CCCCC2)[nH]c2c1C(=O)CC(c1ccccc1Cl)C2 (configuration not stated) |  | -100 |
| COc1ccc(-c2nnc(SCC(=O)NCc3ccccc3)nc2-c2ccc(OC)c(OC)c2)cc1OC |  | -100 |

| Compound | Potency | activity change, negative = inhibition [%] |
| --- | --- | --- |
| CCN1CCN(C(=O)Cn2ncc3c4ccccc4n(Cc4c(C)cc(C)cc4C)c3c2=O)CC1 |  | -100 |
| CC1=Nc2cc(C(=O)NC3CCCC3)ccc2Sc2ccc(Cl)cc21 |  | -100 |
| CCOc1ccc(N(C(C)C(=O)Nc2cc(Cl)ccc2OC)S(C)(=O)=O)cc1 (configuration not stated) |  | -100 |
| CCc1ccc(-c2nc(CSCC(=O)NCc3ccc(C)cc3)c(C)o2)cc1 |  | -100 |
| COc1ccc(OC)c(C(=O)CC2(O)C(=O)N(Cc3ccccc3C)c3ccccc32)c1 (configuration not stated) |  | -100 |
| CCNS(=O)(=O)c1cc(-c2nnc(Nc3cccc(C(F)(F)F)c3)c3ccccc23)ccc1C |  | -100 |
| Cc1cccc(NC(=O)c2c(N)sc3c2CCC(C)C3)c1 (configuration not stated) |  | -100 |
| Cc1cc(NCc2ccc(Cl)cc2)n2cnnc2n1 |  | -100 |
| CC1=C(C(=O)OC2CCCC2)C(c2ccccc2Cl)CC(=O)N1 (configuration not stated) |  | -100 |
| CCOC(=O)c1c(NC(=O)c2nc(S(C)(=O)=O)ncc2Cl)sc(C(C)=O)c1C | 3.69 µM (active) |  |
| COc1ccc2c(c1)CC(C(=O)Nc1cc(Cl)ccc1C)CO2 (configuration not stated) |  | -100 |
| CCn1c(CC2C(=O)N(C)c3ccc(Br)cc32)nc2ccccc2c1=O (configuration not stated) |  | -100 |
| CC(C)CCNC(=O)Nc1ccc2c(c1)N(C)C(=O)c1ccccc1S2 |  | -100 |
| CC(C)(C)c1ccc(C2NC(=O)c3n[nH]c(-c4cccs4)c32)cc1 (configuration not stated) |  | -100 |
| Cc1c(C(=O)OC2CCC(C)CC2)[nH]c2c1C(=O)CC(c1ccc(F)cc1)C2 (configuration not stated) |  | -1.27 |
| COc1ccc(OC)c(NC(=O)c2nnn(CC(=O)Nc3ccc(C(C)C)cc3)c2N)c1 |  | -100 |
| COc1ccc(CCN2C(=O)c3[nH]nc(-c4ccccc4O)c3C2c2cccc(OC)c2)cc1 (configuration not stated) |  | -28.2 |
| Cc1ccc(-c2nn(C)c(=O)c3ccccc23)cc1S(=O)(=O)NCCCN(C)C |  | -100 |
